The campaign covered roughly 4,600 compounds. About 2,900 (63%) were called active. The set was probably picked from earlier hits. The list is a sample of the results. A number with no mark means an inactive call.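 Rule for the calls: active = inhibition of yeast growth at or above a set limit in either of two replicates at 10 µM; inactive = the rest.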
assay: TIM10 isogenic control strain growth inhibition – single concentration, luminescence, S. cerevisiae, counter-screen for tim10-1 synthetic lethality project, confirmation (AID 463215); details: BacTiter-Glo luminescence, 24 h, at 10 µM, stronger effect = higher value;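 note: isogenic wild-type TIM10 control yeast grown in succinate dextrose medium; this counterscreen used the strain with wild-type TIM10; 0% = yeast with DMSO and 100% = medium wells lacking yeast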

SMILES | inhibition
S=C(NCc1ccc(Cl)cc1)NC12CC3CC(CC(C3)C1)C2 | 23.8%
c1ccc(-c2nccc(-c3ccc(-n4cnc5ccccc54)cc3)n2)nc1 | -3.75%
CCCc1[nH]nc2c1C(c1ccc(Br)s1)C(C#N)=C(N)O2 (centres undefined) | 73.4% (active)
O=S(=O)(NC1CCCCC1)c1ccc(F)c2ccccc12 | 29.4%
CSC1=N/C(=C\C=C\c2cccs2)C(=O)S1 | 56.8% (active)
CCOC(=O)c1ccc(N2C(=O)CC(N3CCC(C(=O)OCC)CC3)C2=O)cc1 (centres undefined) | 21.4%
Cc1ccccc1-c1nc(C#N)c(NCc2ccco2)o1 | 11.5%
COc1ccc(Nc2nc(N)nc(CSC(=S)N3CCC(C)CC3)n2)cc1 | -1%
CSC(=S)N/N=C/c1c[nH]c2ccccc12 | 20.1%
Cc1ccc(-c2noc(CSc3nnc(-c4ccncc4)n3-c3ccc(F)cc3)n2)cc1 | 30.2% (active)
O=C(Nc1cccc(Cl)c1)C1CCCN(c2cnccn2)C1 (centres undefined) | 5.7%
CC(=O)Oc1ccc(N(C(C)=O)S(=O)(=O)c2ccc3ccccc3c2)cc1Br | 40.5% (active)
Cc1nc(-c2ccc(NC(=O)c3cccs3)cc2)cs1 | -32.7%
c1ccc(-c2cn3c(n2)CCc2ccc4cccnc4c2-3)cc1 | 37% (active)
COc1ccc(C(=O)Nc2ccc(-n3nncc3C(C)(C)C)cc2)cc1 | 21.1%
CN(C)CCN(C(=O)C1=COCCO1)c1nc2ccc(Cl)cc2s1 | 69.3% (active)
C=CCNC(=S)NNC(=O)COc1c(Cl)cc(Cl)cc1Cl | 2.85%

SMILES | inhibition
O=S(=O)(ON(c1ccccc1)S(=O)(=O)c1ccccc1)c1ccccc1 | -4.35%
COc1ccc2c(CN3CCN(S(=O)(=O)c4cccs4)CC3)cc(=O)oc2c1 | -35.7%
COc1ccc(C(=O)Nc2ccccc2C(=O)N/N=C/c2ccccc2OC)cc1 | 43.1% (active)
O=C1c2ccccc2C(=O)c2c1cccc2N1CCN(Cc2ccccc2)CC1 | 34.2% (active)
C=C(C)COc1ccc(-c2n[nH]c(C)c2-c2ccccc2)c(O)c1 | 40.1% (active)
O=C(NCc1ccc2c(c1)OCO2)c1c(O)nc2sccn2c1=O | 27.8%
Cc1nc(-c2ccc(Cl)cc2)sc1C(=O)CBr | 52.6% (active)
COc1ccc(CNC(=O)/C(C#N)=C/c2cccc(OC)c2OC)cc1 | 80.8% (active)
Cc1ccc2nc(-c3ccc(Br)cc3)cn2c1 | 38.8% (active)
O=C(/C=C/c1cccs1)c1cc(Cl)ccc1OC(=O)N1CCOCC1 | 40.2% (active)
O=C1NC(Nc2nc3ccccc3s2)(C(F)(F)F)C(=O)N1C1CCCCC1 (centres undefined) | 52.6% (active)
CC(=NCc1ccco1)c1c(C(F)(F)F)[nH]n(-c2nc3ccccc3s2)c1=O | 57.4% (active)
CCn1c(/C=C/c2ccc([N+](=O)[O-])o2)nc2ccccc2c1=O | 80.8% (active)
CCOC(=O)C1Sc2[nH]c(=O)sc2C(c2ccc(Cl)cc2)C1C(=O)OCC (centres undefined) | 48.2% (active)
N#CC1(C#N)C(C(=O)C23CC4CC(CC(C4)C2)C3)C12CCOCC2 (centres undefined) | 26.6%
N/C(=N\OC(=O)c1cc(-c2ccccc2)nc2ccccc12)c1ccncc1 | 64.8% (active)
Cc1nnnn1/C(=C\c1ccccc1)C(=O)OCC(=O)N1CC2(C)CC1CC(C)(C)C2 (centres undefined) | 50.7% (active)

Reference: PubChem BioAssay AID463215 (Sanford-Burnham Center for Chemical Genomics, 2010)
